Experiments:
Assay in all cases: DAPPL (digital affinity profiling via proximity ligation, sequencing); 10 mM Tris-HCl pH 7.5, 50 mM NaCl, 1 mM DTT, 4% glycerol, room temperature, 30 min; GST-TFs on glutathione beads, 16-mer random dsDNA library, 0.1% formaldehyde crosslink after washing; high values mean tight binding
FEV = biological target: T1, FEV (Homo sapiens, UniProt Q99581 1-238); conditions: protein: recombinant; tags: N-terminal GST; dsDNA, one strand shown
T1 sequence: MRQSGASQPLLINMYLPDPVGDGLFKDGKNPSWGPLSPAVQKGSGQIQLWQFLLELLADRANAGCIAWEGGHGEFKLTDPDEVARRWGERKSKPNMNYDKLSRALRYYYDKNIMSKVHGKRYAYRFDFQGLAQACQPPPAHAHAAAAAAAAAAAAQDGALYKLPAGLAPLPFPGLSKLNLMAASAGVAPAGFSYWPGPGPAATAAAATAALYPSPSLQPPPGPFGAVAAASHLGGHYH
In short: (§1)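 A tag-only sample was pooled with DNA-barcoded human transcription factors that had been expressed in yeast as GST fusions and captured on glutathione beads. The pools were incubated for 30 min at room temperature with 200 nmole of a random double-stranded 16-mer DNA library in Tris/NaCl/DTT/glycerol buffer, then washed, crosslinked with 0.1% formaldehyde, proximity-ligated (BsaI/T4 ligase, 1 h, 37 °C), PCR-amplified and sequenced on an Illumina NextSeq500. Binding signal is each hexamer's read frequency for a factor divided by its frequency for the tag-only sample.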

ETV5 = ETV5 (Homo sapiens, UniProt P41161 1-510); conditions: protein: recombinant; tags: N-terminal GST; dsDNA, one strand shown
Sequence of ETV5 (P41161 whole entry): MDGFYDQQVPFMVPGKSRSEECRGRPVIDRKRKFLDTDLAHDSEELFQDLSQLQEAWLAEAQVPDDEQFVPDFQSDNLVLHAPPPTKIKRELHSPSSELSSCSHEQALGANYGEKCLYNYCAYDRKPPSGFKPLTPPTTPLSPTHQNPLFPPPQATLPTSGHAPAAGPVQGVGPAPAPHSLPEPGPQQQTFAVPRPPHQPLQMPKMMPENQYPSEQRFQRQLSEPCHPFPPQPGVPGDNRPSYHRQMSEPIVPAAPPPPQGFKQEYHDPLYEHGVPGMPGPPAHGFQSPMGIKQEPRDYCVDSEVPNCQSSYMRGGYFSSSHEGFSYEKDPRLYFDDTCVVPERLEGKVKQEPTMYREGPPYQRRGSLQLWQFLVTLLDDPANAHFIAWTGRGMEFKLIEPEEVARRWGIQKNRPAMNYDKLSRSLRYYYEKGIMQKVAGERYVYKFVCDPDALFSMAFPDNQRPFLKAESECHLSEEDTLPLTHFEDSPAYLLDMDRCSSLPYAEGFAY
In short: as §1

HSF1 = HSF1 (Homo sapiens, UniProt Q00613 1-529); conditions: protein: recombinant; tags: N-terminal GST; chain copies: 3; dsDNA, one strand shown
Sequence of HSF1 (Q00613 whole entry): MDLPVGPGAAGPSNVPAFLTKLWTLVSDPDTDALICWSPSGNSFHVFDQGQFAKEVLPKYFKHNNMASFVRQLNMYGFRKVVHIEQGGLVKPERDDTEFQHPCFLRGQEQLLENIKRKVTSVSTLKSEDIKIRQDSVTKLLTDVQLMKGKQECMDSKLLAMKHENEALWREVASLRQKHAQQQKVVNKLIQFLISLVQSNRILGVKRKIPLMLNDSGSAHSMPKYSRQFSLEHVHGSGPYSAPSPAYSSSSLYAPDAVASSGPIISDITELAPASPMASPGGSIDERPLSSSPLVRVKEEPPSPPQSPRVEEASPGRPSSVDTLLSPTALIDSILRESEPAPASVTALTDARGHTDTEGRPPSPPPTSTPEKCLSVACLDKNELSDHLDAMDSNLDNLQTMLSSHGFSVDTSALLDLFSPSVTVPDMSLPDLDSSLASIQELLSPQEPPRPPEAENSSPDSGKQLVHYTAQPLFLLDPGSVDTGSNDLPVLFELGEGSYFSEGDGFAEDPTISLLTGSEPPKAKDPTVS
In short: as §1

SPIC = biological target: T2, SPIC (Homo sapiens, UniProt Q8N5J4 1-248); conditions: protein: recombinant; tags: N-terminal GST; dsDNA, one strand shown
T2 sequence: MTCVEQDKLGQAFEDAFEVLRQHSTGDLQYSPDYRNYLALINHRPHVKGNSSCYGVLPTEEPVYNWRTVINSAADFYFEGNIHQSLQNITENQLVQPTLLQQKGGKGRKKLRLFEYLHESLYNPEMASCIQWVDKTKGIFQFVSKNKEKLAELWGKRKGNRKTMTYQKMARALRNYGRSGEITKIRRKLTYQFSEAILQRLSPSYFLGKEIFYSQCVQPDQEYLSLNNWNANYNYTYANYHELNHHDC
In short: as §1

ELF4 = ELF4 (Homo sapiens, UniProt Q99607 1-663); conditions: protein: recombinant; tags: N-terminal GST; dsDNA, one strand shown
Sequence of ELF4 (Q99607 whole entry): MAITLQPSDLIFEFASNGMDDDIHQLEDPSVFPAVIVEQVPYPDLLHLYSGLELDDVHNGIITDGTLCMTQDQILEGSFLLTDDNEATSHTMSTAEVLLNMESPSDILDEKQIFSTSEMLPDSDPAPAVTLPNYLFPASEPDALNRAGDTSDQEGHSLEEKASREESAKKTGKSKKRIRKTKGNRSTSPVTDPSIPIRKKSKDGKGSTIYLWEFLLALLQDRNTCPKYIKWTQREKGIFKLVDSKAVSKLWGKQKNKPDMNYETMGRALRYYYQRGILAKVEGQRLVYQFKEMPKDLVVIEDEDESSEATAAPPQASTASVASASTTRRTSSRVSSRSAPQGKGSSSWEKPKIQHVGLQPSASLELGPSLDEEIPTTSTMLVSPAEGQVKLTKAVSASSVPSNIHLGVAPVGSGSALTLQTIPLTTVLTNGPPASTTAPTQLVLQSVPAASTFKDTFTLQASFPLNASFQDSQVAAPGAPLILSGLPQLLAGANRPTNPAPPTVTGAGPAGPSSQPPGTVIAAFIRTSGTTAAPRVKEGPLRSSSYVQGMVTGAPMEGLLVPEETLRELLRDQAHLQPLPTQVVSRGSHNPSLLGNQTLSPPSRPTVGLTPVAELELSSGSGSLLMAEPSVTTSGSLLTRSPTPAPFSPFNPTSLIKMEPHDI
In short: as §1

ELK4 = biological target: T3, ELK4 (Homo sapiens, UniProt P28324-2 1-405); conditions: protein: recombinant; tags: N-terminal GST; dsDNA, one strand shown
T3 sequence: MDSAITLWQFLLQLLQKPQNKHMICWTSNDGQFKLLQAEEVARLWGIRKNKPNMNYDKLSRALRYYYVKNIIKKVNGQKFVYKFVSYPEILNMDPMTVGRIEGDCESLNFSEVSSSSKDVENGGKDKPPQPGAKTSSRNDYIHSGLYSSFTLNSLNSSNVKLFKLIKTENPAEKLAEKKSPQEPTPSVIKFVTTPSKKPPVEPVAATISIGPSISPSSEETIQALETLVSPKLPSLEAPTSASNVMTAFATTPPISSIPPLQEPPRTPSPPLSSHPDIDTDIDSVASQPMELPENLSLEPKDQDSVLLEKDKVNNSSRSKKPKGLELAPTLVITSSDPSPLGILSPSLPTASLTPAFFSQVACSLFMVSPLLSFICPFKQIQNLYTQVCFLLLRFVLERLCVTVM
In short: as §1

ETV2 = biological target: T4, ETV2 (Homo sapiens, UniProt O00321 1-342); conditions: protein: recombinant; tags: N-terminal GST; dsDNA, one strand shown
T4 sequence: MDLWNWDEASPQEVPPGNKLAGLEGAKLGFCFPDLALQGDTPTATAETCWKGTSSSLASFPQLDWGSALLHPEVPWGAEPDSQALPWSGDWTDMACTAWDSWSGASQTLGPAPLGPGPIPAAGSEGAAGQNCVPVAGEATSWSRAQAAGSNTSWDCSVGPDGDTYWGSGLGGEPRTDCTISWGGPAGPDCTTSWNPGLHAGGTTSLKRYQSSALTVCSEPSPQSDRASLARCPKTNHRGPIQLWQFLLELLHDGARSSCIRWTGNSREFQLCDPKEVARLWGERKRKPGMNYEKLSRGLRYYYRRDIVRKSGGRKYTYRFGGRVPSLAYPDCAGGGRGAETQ
In short: as §1

ELF3 = biological target: T5, ELF3 (Homo sapiens, UniProt P78545 1-371); conditions: protein: recombinant; tags: N-terminal GST; dsDNA, one strand shown
T5 sequence: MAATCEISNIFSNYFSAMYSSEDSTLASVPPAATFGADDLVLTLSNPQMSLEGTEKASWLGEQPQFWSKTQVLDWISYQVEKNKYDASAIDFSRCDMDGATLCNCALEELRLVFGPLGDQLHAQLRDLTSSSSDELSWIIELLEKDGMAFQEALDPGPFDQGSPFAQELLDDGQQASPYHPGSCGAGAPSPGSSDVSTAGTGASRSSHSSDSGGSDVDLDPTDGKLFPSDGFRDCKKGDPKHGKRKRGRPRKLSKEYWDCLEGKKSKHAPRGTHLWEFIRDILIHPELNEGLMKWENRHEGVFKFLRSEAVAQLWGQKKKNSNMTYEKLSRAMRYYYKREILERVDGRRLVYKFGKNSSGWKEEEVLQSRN
In short: as §1

CRX = CRX (Homo sapiens, UniProt O43186 1-299); conditions: protein: recombinant; tags: N-terminal GST; dsDNA, one strand shown
Sequence of CRX (O43186 whole entry): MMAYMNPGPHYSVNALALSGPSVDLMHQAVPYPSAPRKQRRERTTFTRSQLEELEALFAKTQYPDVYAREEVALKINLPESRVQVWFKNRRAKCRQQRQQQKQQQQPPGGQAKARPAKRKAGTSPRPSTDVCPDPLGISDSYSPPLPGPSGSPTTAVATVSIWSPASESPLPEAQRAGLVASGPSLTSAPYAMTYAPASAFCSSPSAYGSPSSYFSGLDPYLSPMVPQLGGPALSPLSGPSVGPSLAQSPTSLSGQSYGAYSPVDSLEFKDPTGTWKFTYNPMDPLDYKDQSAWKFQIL
In short: as §1

ETV1 = ETV1 (Homo sapiens, UniProt P50549 1-477); conditions: protein: recombinant; tags: N-terminal GST; dsDNA, one strand shown
Sequence of ETV1 (P50549 whole entry): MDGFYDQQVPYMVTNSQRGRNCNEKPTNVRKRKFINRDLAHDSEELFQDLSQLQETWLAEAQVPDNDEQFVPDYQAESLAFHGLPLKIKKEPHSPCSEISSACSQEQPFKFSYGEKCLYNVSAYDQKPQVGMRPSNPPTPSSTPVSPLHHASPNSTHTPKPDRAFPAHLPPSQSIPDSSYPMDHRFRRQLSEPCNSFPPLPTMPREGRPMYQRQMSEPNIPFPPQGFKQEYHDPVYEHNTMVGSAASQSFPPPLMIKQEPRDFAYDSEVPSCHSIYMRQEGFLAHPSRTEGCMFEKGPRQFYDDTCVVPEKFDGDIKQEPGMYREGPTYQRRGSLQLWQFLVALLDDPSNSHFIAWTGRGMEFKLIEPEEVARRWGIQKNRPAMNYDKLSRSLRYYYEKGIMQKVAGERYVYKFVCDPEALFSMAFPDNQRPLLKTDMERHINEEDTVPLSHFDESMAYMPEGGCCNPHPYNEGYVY
In short: as §1

Sequence: CTTTTA
- binding signal (FEV): 1.36 fold enrichment (6-mer frequency, TF over GST control)
- binding signal (ETV5): 1.29 fold enrichment (6-mer frequency, TF over GST control)
- binding signal (HSF1): 1.3 fold enrichment (6-mer frequency, TF over GST control)
- binding signal (SPIC): 1.49 fold enrichment (6-mer frequency, TF over GST control)
- binding signal (ELF4): 1.43 fold enrichment (6-mer frequency, TF over GST control)
- binding signal (ELK4): 1.21 fold enrichment (6-mer frequency, TF over GST control)
- binding signal (ETV2): 1.28 fold enrichment (6-mer frequency, TF over GST control)
- binding signal (ELF3): 1.34 fold enrichment (6-mer frequency, TF over GST control)
- binding signal (CRX): 1.61 fold enrichment (6-mer frequency, TF over GST control)
- binding signal (ETV1): 1.41 fold enrichment (6-mer frequency, TF over GST control)

— article PMC7862700, “An all-to-all approach to the identification of sequence-specific readers for epigenetic DNA modifications on cytosine”
